Inconclusive results are not listed. Calls of active or inactive are those of the source. Calls come from the whole dose curve; as a rule, active = well fitted inhibition curve with a large enough effect; inconclusive = small, poorly fitted or top-dose-only effect; inactive = flat fitted curve, though single readings scatter.
Target: Calcium and integrin-binding protein 1 (Homo sapiens) (UniProt Q99828)
Assay: Primary qHTS for Identification of Calcium Integrin Binding Protein 1 (CIB1) Competitor (AID 1508620);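 note: GST tagged CIB1 binding a fluorescein labelled alphaIIb integrin peptide tracer; top concentration of the series differs between compounds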
Settings: CIB1-GST / FITC-alphaIIb peptide fluorescence polarization; series mostly up to 114 µM; activity change, negative = inhibition: at the top concentration
Outline: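 Fluorescence polarization competition: CIB1-GST (1 uM final) preincubated with compound 15 min at room temperature, then FITC-labeled alphaIIb peptide (100 nM final) added for another 15 min. Polarization read at Ex 480/Em 540.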
% is set by controls: 0 for no effect and ±100 for the full control effect.

Calcium and integrin-binding protein 1 (Homo sapiens), sequence (Q99828 whole entry, looked up): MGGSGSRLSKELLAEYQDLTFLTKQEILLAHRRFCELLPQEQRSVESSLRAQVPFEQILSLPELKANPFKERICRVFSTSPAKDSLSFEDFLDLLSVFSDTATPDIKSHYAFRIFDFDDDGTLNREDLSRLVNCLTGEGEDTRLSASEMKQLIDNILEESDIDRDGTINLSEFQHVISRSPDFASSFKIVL

| SMILES | activity change, negative = inhibition |
| --- | --- |
| O=C(Nc1ccc(Cl)c(Cl)c1)Nc1nnc(Br)s1 | 1.17% (inactive) |
| CN(C)c1ccc(C(=O)OCC#CCSc2nnc(-c3cccc4ccccc34)o2)cc1 | -1.89% (inactive) |
| Cc1noc(C)c1-c1ccc2ncnc(NCc3ccc(C(F)(F)F)o3)c2c1 | -0.457% (inactive) |
| O=C(CNC(=O)c1ccncc1)OC(C(=O)Nc1cc(C(F)(F)F)ccc1Cl)c1ccccc1 (centres undefined) | 0.363% (inactive) |
| O=c1c2ccccc2nc2sc(Nc3cccc(-c4ccncc4)c3)nn12 | 8.54% (inactive) |
| Cc1ccc(-c2ccc(=O)n(CC(=O)NCCc3ccccc3)n2)cc1 | 0.999% (inactive) |
| O=C(Nc1cccc(Cc2ccccc2)n1)c1ccc(-c2cccc([N+](=O)[O-])c2)o1 | 1.05% (inactive) |
| CCn1cnc2c(NCCc3cccnc3)nc(C#N)nc21 | 6.06% (inactive) |
| CC(=O)NC(c1cc(Cl)c2cccnc2c1O)C(C)C (centres undefined) | -13% (inactive) |
| O=C1c2ccccc2C(=O)N1c1nccs1 | -0.877% (inactive) |
| COc1ccccc1-c1no[n+]([O-])c1C#N | -0.268% (inactive) |
| Cc1ccnc(NC(=S)N2CCNCC2)c1 | -1.7% (inactive) |
| O=c1c2[nH]c3ccsc3c2cnn1Cc1ccccc1F | 1.08% (inactive) |
| CC(C)(C)OC(=O)N1CCN(c2cnc(NCc3ccc(-c4ccc(C#N)cc4)o3)nc2)CC1 | -14% (inactive) |
| O=C1CCCC2=C1C(c1[nH]ncc1Cl)NC(=NCc1ccncc1)N2 (centres undefined) | -4.89% (inactive) |
| Cn1c2ccsc2c2cnn(Cc3ccc(F)cc3)c(=O)c21 | 0.241% (inactive) |
| CNc1oc(-c2cccc3ncccc23)nc1C#N | -2.75% (inactive) |
| CNC(=O)C1CCN(c2nc(-c3ccc(Br)cc3)cs2)CC1 | -0.533% (inactive) |
| Nc1ccc(Nc2cc(O)c3ncccc3c2)cc1 | -18.4% (inactive) |
